Experimental findings from PubChem BioAssay AID1259313 (Sanford-Burnham Center for Chemical Genomics, 2017) are described below.

The structures appear in SMILES notation. Out of some 340,000 compounds screened, about 8,500 (2.5%) were called active. The entries come from a sample that favours actives as a whole. Unmarked numbers belong to inactive results.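 The calls were made as follows: active = melting temperature shift of at least 10% of the positive control shift, at one fixed dose; inactive = the rest.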

The experiment has as its system Glutamate receptor ionotropic, NMDA 3A (GRIN3A) ligand-binding domain. The experiment in a line: binders of NR3A ligand-binding domain, primary screen, biophysical, differential scanning fluorimetry, uHTS (AID 1259313). The note with it: NR3A LBD differential scanning fluorimetry, at 25 µM, active compounds read high, 0% = protein alone, 100% = glycine-bound protein.
On to `Cc1nn(C)c(Cl)c1CN1CCC(Oc2ccc(C(=O)N3CCCC3)cc2)CC1`, for which the Tm shift relative to glycine control is 12.6% (active). Take `O=C(NCCc1c[nH]c2ccccc12)c1cccc(Br)c1`: the Tm shift relative to glycine control is 31.4% (active).

With `O=[N+]([O-])c1ccccc1S(=O)(=O)Nc1cccc2cccnc12`, the Tm shift relative to glycine control was -0.26%. As to `CCOC(=O)N1CCN(C(=O)COc2ccc3oc4c(c3c2)CCCC4)CC1`, the Tm shift relative to glycine control is 1.71%.

For `Cc1csc(NC(=O)CSc2nc(=O)cc(N)n2-c2ccc(F)cc2)n1`, the Tm shift relative to glycine control is -0.09%.

In the case of `O=C(Nc1ccccc1)Nc1nnc(COc2ccccc2F)s1`, the Tm shift relative to glycine control was 38.9% (active). Then `O=C(CNC(=O)c1ccco1)NNC(=O)c1ccc(Br)cc1`, with 0.51%; and `CNC(=O)c1sc(NCc2ccccc2OC)nc1C`, with 0.18%. Consider `O=S(=O)(NCc1ccc(Cl)cc1Cl)c1cccs1`, for which the Tm shift relative to glycine control is 1.65%. Turning to `O=S(=O)(Cc1cc(Cl)nc(-c2cccnc2)n1)c1ccccc1`, the Tm shift relative to glycine control was 1.48%. In the case of `COc1cc2c(cc1OC)C(c1ccccc1Br)NC(=O)C2` (configuration not stated) it was -0.95%; in that of `Cc1ccc(C)c(OCCC(=O)OCC(=O)c2ccc3c(c2)NC(=O)CO3)c1`, 1.04%.

`CCN(CC)c1ccc(NC(=O)c2ccc(Cl)nc2)cc1`: the Tm shift relative to glycine control was -1.3%. Turning to `Cc1noc(C)c1S(=O)(=O)Nc1ccc(C(=O)N2CCN(c3ccc(F)cc3)CC2)cc1`, the Tm shift relative to glycine control is -0.58%. Then `O=C(CN1CCOCC1)Nc1c2c(nc3c1CCC3)CCC2`, with 10.2% (active).

With `O=c1ccn([C@@H]2O[C@H](CNS(=O)(=O)c3cc4ccccc4s3)[C@@H](O)[C@H]2O)c(=O)[nH]1`, the Tm shift relative to glycine control is -1.03%. In the case of `Cc1cc(NCc2ccco2)n2c(nc3ccccc32)c1C#N` it was 19.7% (active).

Turning to `CCc1ccc(NC(=O)N2CCc3ccccc3C2)cc1`, the Tm shift relative to glycine control is -0.69%. As to `CC(C)(C)N(CC#CCC(O)(c1ccccc1)C1CCCC1)CCO` (configuration not stated), the Tm shift relative to glycine control was 14.9% (active). Then `O=C(N/N=C/c1ccsc1)c1cc(O)cc(O)c1`, with -11.7%; and `O=C(CN1C(=O)C2C3C=CC(C3)C2C1=O)Nc1nc(-c2ccccn2)cs1` (configuration not stated), with 17.6% (active); and `N#Cc1ccccc1S(=O)(=O)N1CCN(Cc2c(O)ccc3ccccc23)CC1`, with -5.71%. In the case of `CCC(C(=O)NCCC(C)C)N(Cc1ccccc1Cl)C(=O)c1snc(C(N)=O)c1N` (configuration not stated) it was -0.19%; in that of `CCOC(=O)C1=CN(Cc2ccc(Br)cc2)S(=O)(=O)NC1C` (configuration not stated), -0.08%. Then `O=C(CSc1c2c(nc3ccc(Cl)cc13)CCCC2)NCc1ccco1`, with 0.25%; and `COc1cc(/C=C/C(=O)OCC(=O)NCCCc2ccccc2)ccc1O`, with -3.57%.

Regarding `O=C(CN1CCN(S(=O)(=O)c2ccc(Cl)s2)CC1)NCc1ccc(Cl)cc1`, the Tm shift relative to glycine control was -1.27%. In the case of `O=C(CCN1C(=O)c2ccccc2C1=O)NNC(=O)c1ccc(Cl)cc1Cl` it was -1.46%. In the case of `O=C(OCC(=O)N1CCc2ccccc21)c1ccc([N+](=O)[O-])cc1` it was 1%. Then `CCN(C(=O)CSc1nnc(-c2ccc(OC(F)F)cc2)n1N)C1CCS(=O)(=O)C1` (configuration not stated), with 0.42%; and `COc1ccc(-n2nc(C(=O)NCC(=O)N3CCCCCC3)c3ccccc3c2=O)cc1Cl`, with -2.28%; and `CCCOc1ccc(/C=N/NC(=O)C2CC2)c(OCCC)c1`, with 0.85%.

`C/C(=N\Nc1ccc(Cl)nn1)c1ccccc1O`: the Tm shift relative to glycine control is -6.71%. In the case of `CC(=O)Nc1ccc(S(=O)(=O)N2CCSCC2)cc1` it was 0.09%. In the case of `CCCCSc1nc2c(c(=O)n1CC)SC(C)C2` (configuration not stated) it was -2.48%. Then `Cc1c(S(=O)(=O)NC(C)c2ccccc2)c(=O)n(C)c(=O)n1C` (configuration not stated), with -6.52%; and `NC(=O)c1oc2ccccc2c1NC(=O)CS(=O)(=O)c1ccccc1`, with -2.6%. With `NC(=O)c1c(Nc2nc3c(F)cccc3s2)sc2c1CCCC2`, the Tm shift relative to glycine control is 10.8% (active). On to `COc1cccc(/C=N/Nc2ccc(S(=O)(=O)Nc3ccccc3C(=O)O)cc2[N+](=O)[O-])c1O`, for which the Tm shift relative to glycine control is 22.4% (active). For the compound `CCOC(=O)c1nn(-c2ccccc2F)c2nc(Nc3ccccc3)cc(=O)n12`, the Tm shift relative to glycine control was 0.55%. With `Cc1ccccc1NC(=O)c1cc(S(=O)(=O)Nc2cccc(C(=O)O)c2)ccc1Cl`, the Tm shift relative to glycine control is 0%. Then `C=C(C)COc1ccc(-c2ncncc2-c2ccc(OC)cc2)c(O)c1`, with -1.75%; and `CCN(CC)S(=O)(=O)c1ccc(NC(=O)c2cccnc2Cl)c(NC(=O)c2cccnc2Cl)c1`, with -0.78%; and `CC(C)C(=O)Nc1cccc(C(=O)Nc2ccc3c(c2)OCO3)c1`, with -22.3%.

As for `CN(CC1CCCN(CCc2cccc(C(F)(F)F)c2)C1)C(=O)c1ccc2nc[nH]c2c1` (configuration not stated), the Tm shift relative to glycine control was 1.25%. In the case of `O=C(CSc1ccccc1)Nc1ccc(C(=O)Nc2cccc(O)c2)cc1` it was 29.4% (active). In the case of `NS(=O)(=O)c1cccc(NC(=O)CSc2nc3ccccc3n2-c2ccccc2)c1` it was -3.25%; in that of `CC[C@@H](C)[C@H](NC(=O)CCc1c(C)c2cc3c4c(oc3c(C)c2oc1=O)CCCC4)C(=O)O`, 1.33%; in that of `O=C(O)CC1(CC(=O)Nc2cccc(C(F)(F)F)c2)CCCC1`, -1.43%.

Regarding `COC(=O)c1cc(NS(=O)(=O)c2ccc3c(c2)c(=O)n(C)c(=O)n3C)cc(C(=O)OC)c1`, the Tm shift relative to glycine control was -17.2%. In the case of `CCCSC1=C(C#N)C(c2ccccc2C)C(C(=O)OC)C(=O)N1` (configuration not stated) it was -0.63%; in that of `Cc1ccc(NC(=O)CC2S/C(=N/N=C3\CCCc4ccccc43)NC2=O)cc1` (configuration not stated), 25.5% (active); in that of `O=C(NCc1cccs1)c1ccc2c(c1)ncn2C1CCCC1`, -0.09%. Then `COc1cc(/C=C2/C(=O)ON=C2C)ccc1OCc1cccc(F)c1`, with -26.4%; and `O=C(CSc1nc2ccc([N+](=O)[O-])cc2[nH]1)c1ccc(Cl)cc1`, with 18.5% (active). In the case of `NS(=O)(=O)c1ccc(CCNC(=S)Nc2ccc(S(N)(=O)=O)cc2)cc1`, the Tm shift relative to glycine control is 0.88%. With `CCOC(=O)N/N=C/c1cn(Cc2ccccc2Cl)c2ccccc12`, the Tm shift relative to glycine control was -13.8%.
